Columns and labels:
Assay in all cases: DAPPL (digital affinity profiling via proximity ligation, sequencing); 10 mM Tris-HCl pH 7.5, 50 mM NaCl, 1 mM DTT, 4% glycerol, room temperature, 30 min; GST-TFs on glutathione beads, 16-mer random dsDNA library, 0.1% formaldehyde crosslink after washing; high values mean tight binding
FEV = target: T1, FEV (Homo sapiens, UniProt Q99581 1-238); settings: protein: recombinant; tags: N-terminal GST; dsDNA, one strand shown
T1 sequence: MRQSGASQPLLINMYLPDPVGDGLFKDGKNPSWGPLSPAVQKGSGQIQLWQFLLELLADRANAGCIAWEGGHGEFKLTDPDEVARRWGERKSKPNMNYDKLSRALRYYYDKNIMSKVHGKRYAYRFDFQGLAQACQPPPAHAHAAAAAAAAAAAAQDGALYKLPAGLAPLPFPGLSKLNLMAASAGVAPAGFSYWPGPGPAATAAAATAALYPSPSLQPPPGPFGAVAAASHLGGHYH
Method in brief: (§1)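 Human transcription factors were made in yeast as GST fusions, captured on glutathione beads and barcoded with DNA. With a tag-only sample included, the pool was incubated with 200 nmole of a random double-stranded 16-mer DNA library in Tris/NaCl/DTT/glycerol buffer at room temperature for 30 min, then crosslinked with 0.1% formaldehyde after washing, ligated by proximity, amplified and sequenced. For binding signal, each hexamer's read frequency for a factor is divided by its frequency for the tag-only sample.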

ETV5 = ETV5 (Homo sapiens, UniProt P41161 1-510); settings: protein: recombinant; tags: N-terminal GST; dsDNA, one strand shown
Method in brief: as §1

HSF1 = HSF1 (Homo sapiens, UniProt Q00613 1-529); settings: protein: recombinant; tags: N-terminal GST; chain copies: 3; dsDNA, one strand shown
Method in brief: as §1

SPIC = target: T2, SPIC (Homo sapiens, UniProt Q8N5J4 1-248); settings: protein: recombinant; tags: N-terminal GST; dsDNA, one strand shown
T2 sequence: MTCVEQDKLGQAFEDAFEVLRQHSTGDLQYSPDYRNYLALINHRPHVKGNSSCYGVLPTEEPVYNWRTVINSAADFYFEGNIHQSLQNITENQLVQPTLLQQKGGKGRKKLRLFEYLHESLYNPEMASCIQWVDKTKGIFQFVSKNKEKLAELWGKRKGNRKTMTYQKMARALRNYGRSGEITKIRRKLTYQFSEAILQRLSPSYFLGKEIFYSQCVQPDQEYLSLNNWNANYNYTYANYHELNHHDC
Method in brief: as §1

ELF4 = ELF4 (Homo sapiens, UniProt Q99607 1-663); settings: protein: recombinant; tags: N-terminal GST; dsDNA, one strand shown
Method in brief: as §1

ELK4 = target: T3, ELK4 (Homo sapiens, UniProt P28324-2 1-405); settings: protein: recombinant; tags: N-terminal GST; dsDNA, one strand shown
T3 sequence: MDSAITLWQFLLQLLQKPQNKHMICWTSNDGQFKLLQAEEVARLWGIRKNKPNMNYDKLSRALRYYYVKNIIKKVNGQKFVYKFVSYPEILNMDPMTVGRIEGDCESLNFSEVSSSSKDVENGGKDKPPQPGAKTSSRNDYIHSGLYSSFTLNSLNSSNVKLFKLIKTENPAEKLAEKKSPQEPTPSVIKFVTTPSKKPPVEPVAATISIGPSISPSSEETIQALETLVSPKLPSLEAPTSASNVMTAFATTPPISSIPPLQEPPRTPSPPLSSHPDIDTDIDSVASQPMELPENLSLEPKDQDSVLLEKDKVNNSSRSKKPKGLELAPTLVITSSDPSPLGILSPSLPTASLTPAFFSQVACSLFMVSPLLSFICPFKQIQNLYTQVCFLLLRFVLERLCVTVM
Method in brief: as §1

ETV2 = target: T4, ETV2 (Homo sapiens, UniProt O00321 1-342); settings: protein: recombinant; tags: N-terminal GST; dsDNA, one strand shown
T4 sequence: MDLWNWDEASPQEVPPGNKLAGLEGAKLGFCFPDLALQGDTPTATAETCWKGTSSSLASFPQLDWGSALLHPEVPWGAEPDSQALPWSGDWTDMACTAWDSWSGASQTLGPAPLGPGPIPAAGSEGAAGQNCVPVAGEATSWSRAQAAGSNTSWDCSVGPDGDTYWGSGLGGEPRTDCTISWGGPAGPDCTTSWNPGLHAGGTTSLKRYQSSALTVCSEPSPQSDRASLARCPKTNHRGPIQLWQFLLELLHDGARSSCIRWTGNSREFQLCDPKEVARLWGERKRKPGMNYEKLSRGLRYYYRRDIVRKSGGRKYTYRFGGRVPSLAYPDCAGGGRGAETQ
Method in brief: as §1

ELF3 = target: T5, ELF3 (Homo sapiens, UniProt P78545 1-371); settings: protein: recombinant; tags: N-terminal GST; dsDNA, one strand shown
T5 sequence: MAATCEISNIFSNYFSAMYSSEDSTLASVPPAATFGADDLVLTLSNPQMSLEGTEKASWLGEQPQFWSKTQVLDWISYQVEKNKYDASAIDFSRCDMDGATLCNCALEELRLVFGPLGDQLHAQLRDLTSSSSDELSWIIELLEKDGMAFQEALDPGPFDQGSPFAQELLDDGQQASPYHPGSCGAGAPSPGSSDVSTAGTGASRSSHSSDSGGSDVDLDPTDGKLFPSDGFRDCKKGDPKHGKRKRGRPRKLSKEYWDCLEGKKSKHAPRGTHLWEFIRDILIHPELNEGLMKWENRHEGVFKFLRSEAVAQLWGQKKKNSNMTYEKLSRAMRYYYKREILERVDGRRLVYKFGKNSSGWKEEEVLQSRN
Method in brief: as §1

CRX = CRX (Homo sapiens, UniProt O43186 1-299); settings: protein: recombinant; tags: N-terminal GST; dsDNA, one strand shown
Method in brief: as §1

ETV1 = ETV1 (Homo sapiens, UniProt P50549 1-477); settings: protein: recombinant; tags: N-terminal GST; dsDNA, one strand shown
Method in brief: as §1

ERF = target: T6, ERF (Homo sapiens, UniProt P50548 1-548); settings: protein: recombinant; tags: N-terminal GST; dsDNA, one strand shown
T6 sequence: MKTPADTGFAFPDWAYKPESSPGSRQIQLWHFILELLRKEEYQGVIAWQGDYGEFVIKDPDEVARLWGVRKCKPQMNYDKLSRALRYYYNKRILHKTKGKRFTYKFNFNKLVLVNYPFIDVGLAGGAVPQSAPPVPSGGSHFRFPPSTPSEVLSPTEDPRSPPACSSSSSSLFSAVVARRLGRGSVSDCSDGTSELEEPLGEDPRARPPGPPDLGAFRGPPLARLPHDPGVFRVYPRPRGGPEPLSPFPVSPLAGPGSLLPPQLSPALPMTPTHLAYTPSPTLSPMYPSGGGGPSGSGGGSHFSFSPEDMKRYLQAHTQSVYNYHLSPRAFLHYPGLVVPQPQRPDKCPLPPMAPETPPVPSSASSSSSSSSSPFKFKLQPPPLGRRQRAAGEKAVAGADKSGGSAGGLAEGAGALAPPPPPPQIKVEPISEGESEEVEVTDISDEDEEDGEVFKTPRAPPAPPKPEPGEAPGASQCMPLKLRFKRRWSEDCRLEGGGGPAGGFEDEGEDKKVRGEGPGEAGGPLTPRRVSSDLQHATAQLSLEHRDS
Method in brief: as §1

ETV3L = target: T7, ETV3L (Homo sapiens, UniProt Q6ZN32 1-361); settings: protein: recombinant; tags: N-terminal GST; dsDNA, one strand shown
T7 sequence: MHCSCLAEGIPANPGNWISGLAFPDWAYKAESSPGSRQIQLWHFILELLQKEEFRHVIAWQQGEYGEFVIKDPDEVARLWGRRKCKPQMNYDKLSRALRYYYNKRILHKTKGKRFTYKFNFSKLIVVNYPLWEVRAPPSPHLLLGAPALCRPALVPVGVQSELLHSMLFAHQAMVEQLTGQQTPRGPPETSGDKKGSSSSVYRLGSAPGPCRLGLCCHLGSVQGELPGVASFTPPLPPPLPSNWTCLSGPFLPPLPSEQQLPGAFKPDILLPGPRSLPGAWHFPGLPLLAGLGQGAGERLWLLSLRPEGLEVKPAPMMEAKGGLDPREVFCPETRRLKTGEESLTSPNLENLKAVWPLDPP
Method in brief: as §1

ETS2 = target: T8, ETS2 (Homo sapiens, UniProt P15036 1-469); settings: protein: recombinant; tags: N-terminal GST; dsDNA, one strand shown
T8 sequence: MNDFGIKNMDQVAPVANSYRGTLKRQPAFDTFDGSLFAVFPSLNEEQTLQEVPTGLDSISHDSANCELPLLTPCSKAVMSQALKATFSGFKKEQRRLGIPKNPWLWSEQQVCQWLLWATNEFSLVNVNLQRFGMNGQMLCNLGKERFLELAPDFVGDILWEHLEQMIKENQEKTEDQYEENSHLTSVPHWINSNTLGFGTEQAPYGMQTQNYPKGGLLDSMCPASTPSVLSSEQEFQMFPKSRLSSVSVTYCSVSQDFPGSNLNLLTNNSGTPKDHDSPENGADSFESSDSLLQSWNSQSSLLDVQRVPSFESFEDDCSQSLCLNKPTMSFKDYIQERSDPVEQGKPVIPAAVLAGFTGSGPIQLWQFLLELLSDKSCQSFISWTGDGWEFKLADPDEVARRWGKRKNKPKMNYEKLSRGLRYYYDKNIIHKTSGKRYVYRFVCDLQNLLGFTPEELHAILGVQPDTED
Method in brief: as §1

SPDEF = target: T9, SPDEF (Homo sapiens, UniProt O95238 1-335); settings: protein: recombinant; tags: N-terminal GST; dsDNA, one strand shown
T9 sequence: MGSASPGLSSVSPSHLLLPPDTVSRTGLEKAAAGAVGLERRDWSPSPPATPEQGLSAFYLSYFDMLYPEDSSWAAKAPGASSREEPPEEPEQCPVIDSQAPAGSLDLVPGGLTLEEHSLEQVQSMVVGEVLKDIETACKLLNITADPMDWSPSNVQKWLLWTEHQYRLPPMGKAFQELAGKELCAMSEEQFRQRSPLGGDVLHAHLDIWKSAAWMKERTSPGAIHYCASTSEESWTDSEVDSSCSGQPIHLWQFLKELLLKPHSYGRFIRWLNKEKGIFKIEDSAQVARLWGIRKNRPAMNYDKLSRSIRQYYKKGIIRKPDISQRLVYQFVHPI
Method in brief: as §1

ETV7 = target: T10, ETV7 (Homo sapiens, UniProt Q9Y603 1-341); settings: protein: recombinant; tags: N-terminal GST; dsDNA, one strand shown
T10 sequence: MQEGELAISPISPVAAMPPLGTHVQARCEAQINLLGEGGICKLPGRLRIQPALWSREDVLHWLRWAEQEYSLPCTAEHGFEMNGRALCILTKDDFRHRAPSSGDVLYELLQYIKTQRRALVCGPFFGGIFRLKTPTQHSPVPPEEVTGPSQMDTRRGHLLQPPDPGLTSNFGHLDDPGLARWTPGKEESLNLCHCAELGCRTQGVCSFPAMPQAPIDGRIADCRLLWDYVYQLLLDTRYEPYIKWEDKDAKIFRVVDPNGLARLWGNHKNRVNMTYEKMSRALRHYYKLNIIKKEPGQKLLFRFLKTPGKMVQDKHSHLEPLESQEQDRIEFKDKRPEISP
Method in brief: as §1

ELF5 = target: T11, ELF5 (Homo sapiens, UniProt Q9UKW6-2 1-255); settings: protein: recombinant; tags: N-terminal GST; dsDNA, one strand shown
T11 sequence: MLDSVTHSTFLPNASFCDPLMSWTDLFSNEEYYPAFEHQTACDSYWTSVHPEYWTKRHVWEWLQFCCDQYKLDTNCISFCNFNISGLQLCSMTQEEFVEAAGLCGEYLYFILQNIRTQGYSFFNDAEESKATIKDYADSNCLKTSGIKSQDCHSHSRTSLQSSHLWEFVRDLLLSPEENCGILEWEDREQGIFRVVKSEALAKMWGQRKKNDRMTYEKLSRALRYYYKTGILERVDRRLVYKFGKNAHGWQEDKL
Method in brief: as §1

ETV3 = target: T12, ETV3 (Homo sapiens, UniProt P41162-2 1-143); settings: protein: recombinant; tags: N-terminal GST; dsDNA, one strand shown
T12 sequence: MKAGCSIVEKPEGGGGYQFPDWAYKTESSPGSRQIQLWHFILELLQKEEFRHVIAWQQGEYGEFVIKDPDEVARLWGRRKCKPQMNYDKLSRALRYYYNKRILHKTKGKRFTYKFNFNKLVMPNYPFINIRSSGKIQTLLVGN
Method in brief: as §1

ETV6 = ETV6 (Homo sapiens, UniProt P41212 1-452); settings: protein: recombinant; tags: N-terminal GST; dsDNA, one strand shown
Method in brief: as §1

ETV5, sequence (P41161 whole entry): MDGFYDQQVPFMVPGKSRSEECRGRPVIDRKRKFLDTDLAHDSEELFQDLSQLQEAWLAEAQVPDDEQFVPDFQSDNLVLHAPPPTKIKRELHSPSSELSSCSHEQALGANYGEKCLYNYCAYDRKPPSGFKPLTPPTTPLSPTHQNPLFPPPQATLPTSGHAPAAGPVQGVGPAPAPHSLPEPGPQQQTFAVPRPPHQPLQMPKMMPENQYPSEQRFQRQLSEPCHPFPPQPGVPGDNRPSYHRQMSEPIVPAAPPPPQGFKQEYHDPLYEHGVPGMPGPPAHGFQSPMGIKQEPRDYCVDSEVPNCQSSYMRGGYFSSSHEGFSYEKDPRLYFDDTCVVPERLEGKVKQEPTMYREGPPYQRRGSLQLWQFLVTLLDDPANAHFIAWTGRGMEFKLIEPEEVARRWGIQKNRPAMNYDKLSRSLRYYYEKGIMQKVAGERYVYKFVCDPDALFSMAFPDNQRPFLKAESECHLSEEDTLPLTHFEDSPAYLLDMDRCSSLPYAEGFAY
ETV1, sequence (P50549 whole entry): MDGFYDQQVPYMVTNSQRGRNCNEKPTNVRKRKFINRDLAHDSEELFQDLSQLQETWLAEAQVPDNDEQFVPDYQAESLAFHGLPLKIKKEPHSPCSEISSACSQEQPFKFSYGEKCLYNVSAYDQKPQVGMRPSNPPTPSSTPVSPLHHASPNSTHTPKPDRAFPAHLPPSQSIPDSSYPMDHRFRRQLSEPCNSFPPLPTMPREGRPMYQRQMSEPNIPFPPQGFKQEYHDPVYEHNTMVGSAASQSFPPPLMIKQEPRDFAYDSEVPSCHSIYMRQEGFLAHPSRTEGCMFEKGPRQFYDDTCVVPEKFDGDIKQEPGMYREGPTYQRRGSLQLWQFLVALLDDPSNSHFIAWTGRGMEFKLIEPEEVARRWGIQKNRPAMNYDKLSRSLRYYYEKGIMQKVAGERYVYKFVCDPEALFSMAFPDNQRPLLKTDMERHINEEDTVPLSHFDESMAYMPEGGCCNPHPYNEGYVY
CRX, sequence (O43186 whole entry): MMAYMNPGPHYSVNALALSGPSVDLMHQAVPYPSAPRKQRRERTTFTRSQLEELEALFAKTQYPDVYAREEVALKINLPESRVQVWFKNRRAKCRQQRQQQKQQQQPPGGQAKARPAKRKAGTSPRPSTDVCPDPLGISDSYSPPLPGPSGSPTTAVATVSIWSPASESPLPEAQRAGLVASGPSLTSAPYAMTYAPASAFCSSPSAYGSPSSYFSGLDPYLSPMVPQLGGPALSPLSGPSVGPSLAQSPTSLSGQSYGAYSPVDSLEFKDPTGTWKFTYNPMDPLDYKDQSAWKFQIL
HSF1, sequence (Q00613 whole entry): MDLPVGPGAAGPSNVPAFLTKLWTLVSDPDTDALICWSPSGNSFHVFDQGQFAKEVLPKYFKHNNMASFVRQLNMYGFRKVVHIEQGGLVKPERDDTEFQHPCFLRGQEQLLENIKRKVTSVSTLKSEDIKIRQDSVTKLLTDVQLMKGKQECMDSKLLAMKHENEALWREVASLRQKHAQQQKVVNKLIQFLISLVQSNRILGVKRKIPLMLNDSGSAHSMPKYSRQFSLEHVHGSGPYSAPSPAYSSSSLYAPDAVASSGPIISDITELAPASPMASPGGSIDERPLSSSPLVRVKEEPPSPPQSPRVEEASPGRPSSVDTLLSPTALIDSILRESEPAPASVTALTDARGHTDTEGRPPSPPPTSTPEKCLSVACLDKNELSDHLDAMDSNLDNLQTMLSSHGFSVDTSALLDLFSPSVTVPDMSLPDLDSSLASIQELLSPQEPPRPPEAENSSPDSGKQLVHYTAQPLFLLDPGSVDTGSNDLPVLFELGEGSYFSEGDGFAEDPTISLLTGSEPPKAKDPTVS
ETV6, sequence (P41212 whole entry): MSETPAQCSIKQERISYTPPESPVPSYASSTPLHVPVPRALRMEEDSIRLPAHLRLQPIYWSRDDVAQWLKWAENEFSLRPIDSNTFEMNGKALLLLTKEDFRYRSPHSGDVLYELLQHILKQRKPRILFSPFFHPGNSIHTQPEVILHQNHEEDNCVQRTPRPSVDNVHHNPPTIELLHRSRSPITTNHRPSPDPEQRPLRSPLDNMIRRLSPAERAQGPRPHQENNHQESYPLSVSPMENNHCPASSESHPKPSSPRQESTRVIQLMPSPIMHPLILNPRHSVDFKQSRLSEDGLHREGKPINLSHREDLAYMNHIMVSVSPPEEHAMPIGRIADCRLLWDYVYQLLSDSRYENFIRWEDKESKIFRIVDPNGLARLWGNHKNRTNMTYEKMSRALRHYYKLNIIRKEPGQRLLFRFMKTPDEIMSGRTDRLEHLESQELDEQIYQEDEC
ELF4, sequence (Q99607 whole entry): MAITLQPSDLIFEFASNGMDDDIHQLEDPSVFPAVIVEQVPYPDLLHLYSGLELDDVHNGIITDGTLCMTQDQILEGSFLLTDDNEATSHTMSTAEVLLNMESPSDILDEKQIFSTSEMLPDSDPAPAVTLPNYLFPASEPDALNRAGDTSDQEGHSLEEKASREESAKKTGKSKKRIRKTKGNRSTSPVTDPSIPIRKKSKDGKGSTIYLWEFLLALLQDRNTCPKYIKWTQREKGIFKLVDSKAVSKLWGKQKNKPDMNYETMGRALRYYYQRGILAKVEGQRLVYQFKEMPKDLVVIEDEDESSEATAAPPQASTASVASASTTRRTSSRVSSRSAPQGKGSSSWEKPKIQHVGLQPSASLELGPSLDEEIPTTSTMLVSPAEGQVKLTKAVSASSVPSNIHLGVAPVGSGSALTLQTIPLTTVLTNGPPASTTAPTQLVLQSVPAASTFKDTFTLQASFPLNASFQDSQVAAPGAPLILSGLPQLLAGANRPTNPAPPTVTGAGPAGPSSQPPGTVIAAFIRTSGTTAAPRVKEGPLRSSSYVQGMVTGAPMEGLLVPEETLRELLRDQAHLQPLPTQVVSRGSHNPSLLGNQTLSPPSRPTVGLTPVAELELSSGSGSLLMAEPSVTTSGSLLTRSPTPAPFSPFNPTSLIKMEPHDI

GATGAC
binding signal (FEV): 1.47 fold enrichment (6-mer frequency, TF over GST control) | binding signal (ETV5): 1.49 fold enrichment (6-mer frequency, TF over GST control) | binding signal (HSF1): 1.27 fold enrichment (6-mer frequency, TF over GST control) | binding signal (SPIC): 1.15 fold enrichment (6-mer frequency, TF over GST control) | binding signal (ELF4): 1.56 fold enrichment (6-mer frequency, TF over GST control) | binding signal (ELK4): 1.42 fold enrichment (6-mer frequency, TF over GST control) | binding signal (ETV2): 1.35 fold enrichment (6-mer frequency, TF over GST control) | binding signal (ELF3): 1.48 fold enrichment (6-mer frequency, TF over GST control) | binding signal (CRX): 1.26 fold enrichment (6-mer frequency, TF over GST control) | binding signal (ETV1): 1.55 fold enrichment (6-mer frequency, TF over GST control) | binding signal (ERF): 1.45 fold enrichment (6-mer frequency, TF over GST control) | binding signal (ETV3L): 1.53 fold enrichment (6-mer frequency, TF over GST control) | binding signal (ETS2): 1.44 fold enrichment (6-mer frequency, TF over GST control) | binding signal (SPDEF): 1.55 fold enrichment (6-mer frequency, TF over GST control) | binding signal (ETV7): 1.61 fold enrichment (6-mer frequency, TF over GST control) | binding signal (ELF5): 1.53 fold enrichment (6-mer frequency, TF over GST control) | binding signal (ETV3): 1.56 fold enrichment (6-mer frequency, TF over GST control) | binding signal (ETV6): 1.43 fold enrichment (6-mer frequency, TF over GST control)
